Screens from PubChem.
NS1 function inh – inhibitors of influenza NS1 protein function; 270,000 compounds, 0.4% hits; AID 2326; Potency, µM (titrated, usually from 46.1 µM); calls by dose curve; note: actives are rising curves; nearly all actives have a fitted effect of over 50% in size
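Recovery from NS1-induced slow growth read by OD600 in budding yeast switched to galactose assay medium (pH 6.0, -URA) at 1:100 dilution. Compound 23 nl per well; the matching strain lacking NS1 serves as control.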
AMA1 RON2 block – AMA1-RON2 (P. falciparum) interaction inhibition; Potency, µM (highest dose often 58.2 µM), hits mostly inhibitors; AlphaScreen AMA1-biotinylated RON2 peptide binding; 360,000 compounds, 0.2% hits; note: nearly all actives have a fitted effect of over 45% in size
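AMA1 (3D7) with his tag at 25 nM final met compounds first, then biotinylated RON2 peptide at 25 nM; detection used donor plus acceptor beads, 10 µg/mL apiece, read by AlphaScreen after 30 min at room temperature.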
SARS PLpro yeast – blocks SARS-CoV papain-like protease in a yeast assay. S. cerevisiae expressing SARS-CoV PLpro, growth rescue. AID 485353. 330,000 compounds, 0.19% hits. Potency, µM (series often up to 32.9 µM), most hits filed as activators; calls by dose curve; note: nearly all actives have a fitted effect of over 55% in size
Pf growth 48h – P. falciparum growth inhibition at 48 hours (one generation) | Potency, µM (highest dose often 28.7 µM), hits mostly inhibitors | AID 504832 | P. falciparum luciferase growth in erythrocytes, 48 h | 310,000 compounds, 5.9% hits
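Cell-based growth assay: transgenic P. falciparum expressing firefly luciferase, cultured in red cells within RPMI 1640 containing 0.5% w/v Albumax, 24 mM bicarbonate and gentamycin. A drop in luciferase activity indicates inhibition.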
HCV inh – inhibitors of hepatitis C virus infection. Huh7.5.1 HCVcc-Cre infection, luciferase reporter, 44 h. Potency, µM (doses to about 41.8 µM), most hits filed as inhibitors. 340,000 compounds, 3.4% hits. AID 651820
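HCVcc-Cre virus at an moi near 0.5 was added right after compound to cells cultured 4 h from seeding (1,000 cells/well). Luciferase activity was determined 44 h later, 15 min after substrate addition at RT.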
Pf growth 96h – P. falciparum growth inhibition at 96 hour, primary screen for plastid delayed-death inhibitors; P. falciparum luciferase reporter growth, 96 h; Potency, µM (doses to about 28.7 µM), hits mostly inhibitors; 320,000 compounds, 6.9% hits; AID 504834
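Parasite growth measured via integrated firefly luciferase reporter in P. falciparum. Infected erythrocytes at 2% hematocrit, 0.05% parasitemia final were treated 96 hours at 37 C under 5% CO2, and luminescence was read.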
Large screens that a line does not name were inactive. Shown are actives, neighbours in structure and some others; about 12% of the full set was active somewhere. Unless noted, calls come from the whole dose curve; as a rule, active = well fitted curve in the direction sought with a large enough effect; inconclusive = small, poorly fitted or top-dose-only effect, or another doubt; inactive = no such curve, though single readings can be large; an effect the other way counts as inactive or inconclusive.

CCC1CCCCN1S(=O)(=O)c1ccc(NC(=O)c2cccs2)cc1 (centres undefined)	Pf growth 48h 2.3µM, HCV inh inconclusive
Cc1ccc(S(=O)(=O)N2CCN(S(=O)(=O)N3CCC(C)CC3)CC2)c(C)c1	none
COc1ccc(N2CCN(C(=O)CCS(=O)(=O)c3ccc4c(c3)NC(=O)C(C)S4)CC2)cc1 (centres undefined)	Pf growth 48h inconclusive, HCV inh inconclusive, Pf growth 96h 9.3µM
COc1ccc(/C=C/CN2CCCC(C(=O)c3ccc(OC)c(F)c3)C2)cc1 (centres undefined)	Pf growth 48h inconclusive, HCV inh inconclusive
CN1c2ccccc2C(C)(C)C12C=Nc1c(cc(N3CCOCC3)c3ccccc13)O2 (centres undefined)	Pf growth 48h inconclusive, Pf growth 96h inconclusive
C(CNC1C2CC3CC(C2)CC1C3)CN1CCOCC1 (centres undefined)	none
COc1ccc(-c2csc3ncnc(N4CCN(c5cccc(Cl)c5)CC4)c23)cc1	Pf growth 48h inconclusive, HCV inh inconclusive, Pf growth 96h 7.4µM
CCOC(=O)c1c(CN2CCOCC2)n(-c2ccccc2)c2cc(Br)c(OC)cc12	Pf growth 48h inconclusive, HCV inh inconclusive (no result: Pf growth 96h)
O=C(CSc1nnc(-c2ccccc2Cl)o1)N1CCOCC1	none
CCCOc1cccc(-c2cc(C(=O)NNC(=S)NCC)c3ccccc3n2)c1	Pf growth 48h 10µM (no result: Pf growth 96h)
COC(=O)[C@]12CCCCC=C1N(Cc1ccc3c(c1)OCO3)C(=O)[C@H](CC(=O)N1CCN(C(=O)C3CC3)CC1)C2	none (no result: NS1 function inh, SARS PLpro yeast, Pf growth 48h, HCV inh, Pf growth 96h)
O=C(c1cc2sccc2n1Cc1ccc(F)cc1)N1CCCc2ccccc21	Pf growth 48h 9.3µM, HCV inh inconclusive, Pf growth 96h inconclusive
CC(CC(=O)N1CCc2ccccc21)S(=O)(=O)c1ccc2c(c1)NC(=O)CO2 (centres undefined)	Pf growth 96h 10.4µM
CCc1ccc(-c2cc(C)no2)cc1S(=O)(=O)NCc1ccc(OC)c(OC)c1	HCV inh inconclusive
O=C(c1cc([N+](=O)[O-])cc([N+](=O)[O-])c1)N(Cc1nnc(-c2ccccc2Cl)o1)C1CC1	Pf growth 48h inconclusive, HCV inh inconclusive, Pf growth 96h 11.7µM (no result: NS1 function inh)
CC(C)(C)OC(=O)[C@H](Cc1ccccc1)NC(=O)c1[nH]cnc1C(=O)N[C@@H](Cc1ccccc1)C(=O)OCc1ccccc1	Pf growth 48h inconclusive, Pf growth 96h inconclusive
CCOc1ccc(N(Cc2ccc(C(=O)O)cc2)S(=O)(=O)c2ccc(C)cc2)cc1	Pf growth 96h inconclusive
COc1ccccc1CN1C[C@@H]2C[C@@H](c3[nH]c4c(C)cccc4c3C)N3CCC[C@@]23C1=O	Pf growth 48h 6.6µM, Pf growth 96h 12µM
Cc1sc(N/N=C/c2ccco2)nc1-c1ccccc1	Pf growth 48h inconclusive, HCV inh inconclusive, Pf growth 96h inconclusive
CCOc1cc(N2CCOCC2)c(OCC)cc1NC(=O)c1ccc(NC(C)=O)cc1	Pf growth 48h inconclusive, Pf growth 96h inconclusive (no result: NS1 function inh)
Cc1cccn2c(=O)c(C=O)c(Cl)nc12	HCV inh inconclusive
CCOC(=O)c1c(NC(=O)C2c3ccccc3Oc3ccccc32)sc(C(C)=O)c1C	Pf growth 48h inconclusive, HCV inh 0.79µM, Pf growth 96h inconclusive
COC(=O)c1c(NS(=O)(=O)c2cccs2)sc2c1CCCC2	none
Clc1ccc2c(NNc3ccccc3Cl)ccnc2c1	AMA1 RON2 block inconclusive, Pf growth 48h inconclusive, Pf growth 96h inconclusive
CN(C)c1ccc(N=Cc2nc(-c3ccccc3)oc2O)cc1	Pf growth 48h inconclusive (no result: Pf growth 96h)
CCOC(=O)Cc1nnc(NC(=O)c2ccccc2OCC)s1	HCV inh inconclusive
CC1CCCC12NC(=O)NC2=O (centres undefined)	none (no result: NS1 function inh, SARS PLpro yeast, Pf growth 48h, Pf growth 96h)
COCC1CCN(Cc2nc(-c3cccs3)no2)C1 (centres undefined)	Pf growth 96h inconclusive
COc1ccc(N2CCc3c(C)nc4c(OC)cc(OC)cc4c32)c(OC)c1	Pf growth 48h inconclusive, HCV inh 11.2µM, Pf growth 96h 14.7µM
COc1ccccc1C(CNC(=O)CCNC(=O)c1ccccc1Cl)N1CCCC1 (centres undefined)	Pf growth 48h inconclusive (no result: NS1 function inh, SARS PLpro yeast)
O=C1C[C@@H]2c3c(cccc3CN1Cc1ccc(Br)cc1)C[C@@H](O)[C@H]2O	none (no result: NS1 function inh, SARS PLpro yeast, Pf growth 48h, Pf growth 96h)
CCC(C)(C)n1nnnc1C(c1cc2cc(C)cc(C)c2[nH]c1=O)N1CCN(Cc2ccc3c(c2)OCO3)CC1 (centres undefined)	Pf growth 96h 0.52µM (no result: Pf growth 48h)
CC(=O)c1cn(CCOc2cc(C)ccc2C)c2ccccc12	Pf growth 48h inconclusive, HCV inh 1.8µM, Pf growth 96h inconclusive
CN(N)c1nc(-c2ccccc2)cc(-c2ccccc2)n1	HCV inh inconclusive
O=C(c1ccc(N2CCOCC2)cc1[N+](=O)[O-])N1CCOCC1	none (no result: NS1 function inh)
O=C(NCCCN1CCCC1=O)c1cccc(C(F)(F)F)c1	Pf growth 96h 8.3µM
O=C(Nc1ccccc1)N1CCCC(c2nc(-c3ccc(F)cc3)no2)C1 (centres undefined)	HCV inh inconclusive, Pf growth 96h inconclusive
COc1ccc(CN2CCCC(N3CCN(c4cccc(Cl)c4)CC3)C2)cc1OC (centres undefined)	Pf growth 48h inconclusive, Pf growth 96h 9.3µM
C=C1C(=O)O[C@@H]2C[C@@H](C)[C@@H]3C=CC(=O)[C@@]3(C)[C@@H](OC(=O)CC(=O)O[C@H]3[C@@H]4C(=C)C(=O)O[C@@H]4C[C@@H](C)[C@@H]4C=CC(=O)[C@]43C)[C@H]12	Pf growth 48h 1µM, HCV inh 1.1µM, Pf growth 96h 1.3µM
O=C(CN(C1CCCCC1)S(=O)(=O)c1ccc(Cl)cc1)NCc1cccnc1	Pf growth 48h inconclusive
COc1cc([N+](=O)[O-])cc(/C=N/NC(=O)c2ccc(NC(=O)c3ccc(C)cc3)cc2)c1O	HCV inh 2.51µM
Cc1n(CC(O)COCc2ccccc2)c2ccccc2[n+]1C (centres undefined)	Pf growth 48h 9.28µM, Pf growth 96h 3.29µM
CC1CN(C(=O)c2ccc(-c3cccc(C(F)(F)F)c3)o2)CC(C)O1 (centres undefined)	Pf growth 48h 13µM, HCV inh inconclusive, Pf growth 96h inconclusive (no result: NS1 function inh)
COc1ccc(S(=O)(=O)N2CCCCC2)cc1NC(=O)C1CC(=O)N(Cc2ccccc2)C1 (centres undefined)	Pf growth 48h 13µM, Pf growth 96h 12µM (no result: NS1 function inh)
COc1ccccc1NC(=O)CN1C(=O)NC2(CCCc3ccccc32)C1=O (centres undefined)	Pf growth 96h inconclusive (no result: NS1 function inh)
CNC(=O)CSc1nnc(-c2ccco2)n1-c1cc(C)ccc1C	Pf growth 96h 12µM
CCOc1cc(N2CCOCC2)c(OCC)cc1NC(=O)c1nn(CC)c(=O)c2ccccc12	Pf growth 48h 10.4µM, HCV inh inconclusive, Pf growth 96h 2.62µM (no result: NS1 function inh)
CN(CC(=O)Nc1cccc(F)c1)C(=O)c1ccc(-c2ccc(Cl)cc2)o1	Pf growth 48h 1.9µM, HCV inh inconclusive, Pf growth 96h 1.7µM
COc1cccc(NC(=S)N2CCN(Cc3ccccc3)CC2)c1	none
N#Cc1c(C(F)(F)F)cc(-c2ccc(Cl)c(Cl)c2)nc1SCCN1CCOCC1	Pf growth 48h inconclusive, Pf growth 96h 2.3µM (no result: HCV inh)
O=C(N/N=C/c1ccoc1)c1ccccc1Br	SARS PLpro yeast inconclusive
CC(C)CN(C(=O)COC(=O)Cc1c[nH]c2ccccc12)c1c(N)n(Cc2ccccc2)c(=O)[nH]c1=O	Pf growth 48h inconclusive, Pf growth 96h inconclusive (no result: NS1 function inh)
Cc1ccc(S(=O)(=O)Nc2ccc3c(c2)nc(CCN2CCN(c4ccccn4)CC2)n3C)cc1	Pf growth 48h inconclusive, HCV inh inconclusive, Pf growth 96h inconclusive
COc1ccc(C2c3c4c(n(C)c3CCN2C)CCN(C)C4c2ccc(OC)cc2)cc1 (centres undefined)	Pf growth 48h inconclusive, HCV inh 13µM (no result: Pf growth 96h)
CCC(C)(C)n1nnnc1C(c1cc2ccc(C)cc2[nH]c1=O)N(Cc1cccnc1)Cc1ccco1 (centres undefined)	Pf growth 48h 12µM
